# Source: paper PMC7862700, “An all-to-all approach to the identification of sequence-specific readers for epigenetic DNA modifications on cytosine”
# Legend:
# Assay in all cases: DAPPL (digital affinity profiling via proximity ligation, sequencing); 10 mM Tris-HCl pH 7.5, 50 mM NaCl, 1 mM DTT, 4% glycerol, room temperature, 30 min; GST-TFs on glutathione beads, 16-mer random dsDNA library, 0.1% formaldehyde crosslink after washing; high values mean tight binding
# FEV = target: T1, FEV (Homo sapiens, UniProt Q99581 1-238); details: protein: recombinant; tags: N-terminal GST; dsDNA, one strand shown
# T1 sequence: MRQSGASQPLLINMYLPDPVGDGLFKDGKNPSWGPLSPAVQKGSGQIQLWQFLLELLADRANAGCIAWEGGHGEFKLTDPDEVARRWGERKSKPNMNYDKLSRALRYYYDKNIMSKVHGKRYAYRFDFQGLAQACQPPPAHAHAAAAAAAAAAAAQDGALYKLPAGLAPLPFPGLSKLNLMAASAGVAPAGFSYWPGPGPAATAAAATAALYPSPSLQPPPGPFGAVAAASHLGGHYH
# In short: (§1)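 Binding signal is given per hexamer as its read frequency for a factor divided by its frequency in the tag-only sample. GST-fused human transcription factors were expressed in yeast, captured on glutathione beads, barcoded with DNA and pooled with that sample, then incubated with 200 nmole of a 16-mer random double-stranded DNA library in Tris/NaCl/DTT/glycerol buffer for 30 min at room temperature. The pools were then washed, crosslinked, proximity-ligated, amplified by PCR and sequenced on an Illumina NextSeq500.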
# ETV5 = ETV5 (Homo sapiens, UniProt P41161 1-510); details: protein: recombinant; tags: N-terminal GST; dsDNA, one strand shown
# In short: as §1
# HSF1 = HSF1 (Homo sapiens, UniProt Q00613 1-529); details: protein: recombinant; tags: N-terminal GST; chain copies: 3; dsDNA, one strand shown
# In short: as §1
# SPIC = target: T2, SPIC (Homo sapiens, UniProt Q8N5J4 1-248); details: protein: recombinant; tags: N-terminal GST; dsDNA, one strand shown
# T2 sequence: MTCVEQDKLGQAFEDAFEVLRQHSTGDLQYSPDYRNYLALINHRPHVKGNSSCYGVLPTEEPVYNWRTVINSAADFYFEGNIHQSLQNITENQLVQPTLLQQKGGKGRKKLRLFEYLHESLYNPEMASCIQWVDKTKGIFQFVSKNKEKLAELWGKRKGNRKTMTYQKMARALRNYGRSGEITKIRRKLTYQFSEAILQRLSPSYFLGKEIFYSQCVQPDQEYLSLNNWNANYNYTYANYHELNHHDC
# In short: as §1
# ELF4 = ELF4 (Homo sapiens, UniProt Q99607 1-663); details: protein: recombinant; tags: N-terminal GST; dsDNA, one strand shown
# In short: as §1
# ELK4 = target: T3, ELK4 (Homo sapiens, UniProt P28324-2 1-405); details: protein: recombinant; tags: N-terminal GST; dsDNA, one strand shown
# T3 sequence: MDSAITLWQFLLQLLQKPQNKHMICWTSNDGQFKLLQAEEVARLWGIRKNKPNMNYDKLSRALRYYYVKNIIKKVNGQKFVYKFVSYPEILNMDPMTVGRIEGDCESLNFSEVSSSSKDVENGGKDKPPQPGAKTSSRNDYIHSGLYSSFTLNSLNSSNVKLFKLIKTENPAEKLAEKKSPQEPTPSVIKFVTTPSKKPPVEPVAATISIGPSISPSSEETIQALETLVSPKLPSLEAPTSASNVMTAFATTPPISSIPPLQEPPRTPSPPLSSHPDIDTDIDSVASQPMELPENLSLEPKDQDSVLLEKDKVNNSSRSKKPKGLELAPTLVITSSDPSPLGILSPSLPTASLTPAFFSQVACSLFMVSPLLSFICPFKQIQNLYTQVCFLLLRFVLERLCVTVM
# In short: as §1
# ETV2 = target: T4, ETV2 (Homo sapiens, UniProt O00321 1-342); details: protein: recombinant; tags: N-terminal GST; dsDNA, one strand shown
# T4 sequence: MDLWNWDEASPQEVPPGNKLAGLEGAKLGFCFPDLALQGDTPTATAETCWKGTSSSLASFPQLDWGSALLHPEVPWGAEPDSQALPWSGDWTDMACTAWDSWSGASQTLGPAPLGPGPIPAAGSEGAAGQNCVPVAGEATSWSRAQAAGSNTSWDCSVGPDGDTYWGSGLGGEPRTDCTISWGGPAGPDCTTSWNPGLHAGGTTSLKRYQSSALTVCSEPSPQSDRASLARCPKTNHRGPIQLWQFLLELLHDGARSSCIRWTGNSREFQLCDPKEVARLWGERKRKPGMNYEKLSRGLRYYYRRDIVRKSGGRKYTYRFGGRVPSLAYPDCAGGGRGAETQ
# In short: as §1
# ELF3 = target: T5, ELF3 (Homo sapiens, UniProt P78545 1-371); details: protein: recombinant; tags: N-terminal GST; dsDNA, one strand shown
# T5 sequence: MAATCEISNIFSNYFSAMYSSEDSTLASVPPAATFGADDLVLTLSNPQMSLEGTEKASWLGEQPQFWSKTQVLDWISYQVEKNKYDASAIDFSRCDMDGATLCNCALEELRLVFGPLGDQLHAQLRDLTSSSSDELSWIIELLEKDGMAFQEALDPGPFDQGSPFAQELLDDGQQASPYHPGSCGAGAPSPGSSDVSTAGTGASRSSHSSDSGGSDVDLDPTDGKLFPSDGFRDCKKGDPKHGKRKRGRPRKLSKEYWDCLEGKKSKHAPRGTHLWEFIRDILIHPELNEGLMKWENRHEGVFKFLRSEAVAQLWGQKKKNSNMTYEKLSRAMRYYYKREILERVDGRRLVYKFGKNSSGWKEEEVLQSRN
# In short: as §1
# CRX = CRX (Homo sapiens, UniProt O43186 1-299); details: protein: recombinant; tags: N-terminal GST; dsDNA, one strand shown
# In short: as §1
# ETV1 = ETV1 (Homo sapiens, UniProt P50549 1-477); details: protein: recombinant; tags: N-terminal GST; dsDNA, one strand shown
# In short: as §1
# ERF = target: T6, ERF (Homo sapiens, UniProt P50548 1-548); details: protein: recombinant; tags: N-terminal GST; dsDNA, one strand shown
# T6 sequence: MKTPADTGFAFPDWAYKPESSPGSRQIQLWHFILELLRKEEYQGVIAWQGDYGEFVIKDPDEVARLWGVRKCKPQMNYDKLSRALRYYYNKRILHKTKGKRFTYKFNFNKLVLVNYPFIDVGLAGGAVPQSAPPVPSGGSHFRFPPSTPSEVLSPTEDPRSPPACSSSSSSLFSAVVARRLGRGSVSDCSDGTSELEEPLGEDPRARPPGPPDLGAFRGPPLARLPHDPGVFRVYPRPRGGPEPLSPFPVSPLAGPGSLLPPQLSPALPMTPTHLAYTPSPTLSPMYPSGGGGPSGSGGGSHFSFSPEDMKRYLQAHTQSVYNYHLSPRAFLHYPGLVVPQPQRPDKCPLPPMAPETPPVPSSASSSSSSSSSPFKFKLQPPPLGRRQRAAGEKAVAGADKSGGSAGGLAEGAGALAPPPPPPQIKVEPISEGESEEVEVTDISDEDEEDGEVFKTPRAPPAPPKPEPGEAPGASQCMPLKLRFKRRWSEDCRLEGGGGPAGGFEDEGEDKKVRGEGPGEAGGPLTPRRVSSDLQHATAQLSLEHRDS
# In short: as §1
# ETV3L = target: T7, ETV3L (Homo sapiens, UniProt Q6ZN32 1-361); details: protein: recombinant; tags: N-terminal GST; dsDNA, one strand shown
# T7 sequence: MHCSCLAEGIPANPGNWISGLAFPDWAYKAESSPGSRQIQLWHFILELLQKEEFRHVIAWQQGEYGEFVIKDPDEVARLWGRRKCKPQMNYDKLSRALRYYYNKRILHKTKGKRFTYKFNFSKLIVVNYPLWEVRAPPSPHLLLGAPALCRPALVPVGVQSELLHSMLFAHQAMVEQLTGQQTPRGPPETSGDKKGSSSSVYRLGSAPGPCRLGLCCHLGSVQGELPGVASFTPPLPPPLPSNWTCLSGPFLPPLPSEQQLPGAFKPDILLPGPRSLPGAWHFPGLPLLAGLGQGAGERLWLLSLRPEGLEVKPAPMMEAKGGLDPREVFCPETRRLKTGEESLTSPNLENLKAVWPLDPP
# In short: as §1
# ETS2 = target: T8, ETS2 (Homo sapiens, UniProt P15036 1-469); details: protein: recombinant; tags: N-terminal GST; dsDNA, one strand shown
# T8 sequence: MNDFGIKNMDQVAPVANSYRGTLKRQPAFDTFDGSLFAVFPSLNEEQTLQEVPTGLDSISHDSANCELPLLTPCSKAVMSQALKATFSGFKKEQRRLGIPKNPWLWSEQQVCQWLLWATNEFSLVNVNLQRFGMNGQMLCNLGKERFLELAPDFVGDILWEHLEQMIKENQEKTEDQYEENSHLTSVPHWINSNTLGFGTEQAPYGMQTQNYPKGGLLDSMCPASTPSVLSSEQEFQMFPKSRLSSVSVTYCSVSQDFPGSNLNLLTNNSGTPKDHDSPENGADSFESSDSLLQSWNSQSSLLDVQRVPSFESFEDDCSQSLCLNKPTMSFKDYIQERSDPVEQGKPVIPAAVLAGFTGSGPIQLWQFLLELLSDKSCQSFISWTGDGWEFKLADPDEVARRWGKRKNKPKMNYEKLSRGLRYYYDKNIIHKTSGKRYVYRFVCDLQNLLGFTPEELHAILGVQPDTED
# In short: as §1
# SPDEF = target: T9, SPDEF (Homo sapiens, UniProt O95238 1-335); details: protein: recombinant; tags: N-terminal GST; dsDNA, one strand shown
# T9 sequence: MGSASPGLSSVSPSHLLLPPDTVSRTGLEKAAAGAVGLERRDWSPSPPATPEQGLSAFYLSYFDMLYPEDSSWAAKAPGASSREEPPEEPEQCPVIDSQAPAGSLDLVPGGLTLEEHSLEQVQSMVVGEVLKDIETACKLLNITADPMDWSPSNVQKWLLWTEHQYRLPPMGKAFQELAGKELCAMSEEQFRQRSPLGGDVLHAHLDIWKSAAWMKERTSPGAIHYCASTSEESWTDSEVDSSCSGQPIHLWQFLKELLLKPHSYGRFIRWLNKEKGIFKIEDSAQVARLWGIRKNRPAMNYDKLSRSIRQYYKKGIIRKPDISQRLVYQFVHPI
# In short: as §1
# ETV7 = target: T10, ETV7 (Homo sapiens, UniProt Q9Y603 1-341); details: protein: recombinant; tags: N-terminal GST; dsDNA, one strand shown
# T10 sequence: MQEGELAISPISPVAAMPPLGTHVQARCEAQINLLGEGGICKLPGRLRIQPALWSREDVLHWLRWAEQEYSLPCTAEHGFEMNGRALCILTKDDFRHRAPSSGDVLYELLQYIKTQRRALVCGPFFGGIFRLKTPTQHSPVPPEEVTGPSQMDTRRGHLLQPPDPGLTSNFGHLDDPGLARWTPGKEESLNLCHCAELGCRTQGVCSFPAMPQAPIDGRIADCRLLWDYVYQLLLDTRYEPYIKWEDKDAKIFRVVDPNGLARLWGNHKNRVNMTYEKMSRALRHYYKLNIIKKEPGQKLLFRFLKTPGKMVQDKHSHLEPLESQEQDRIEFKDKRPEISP
# In short: as §1
# ELF5 = target: T11, ELF5 (Homo sapiens, UniProt Q9UKW6-2 1-255); details: protein: recombinant; tags: N-terminal GST; dsDNA, one strand shown
# T11 sequence: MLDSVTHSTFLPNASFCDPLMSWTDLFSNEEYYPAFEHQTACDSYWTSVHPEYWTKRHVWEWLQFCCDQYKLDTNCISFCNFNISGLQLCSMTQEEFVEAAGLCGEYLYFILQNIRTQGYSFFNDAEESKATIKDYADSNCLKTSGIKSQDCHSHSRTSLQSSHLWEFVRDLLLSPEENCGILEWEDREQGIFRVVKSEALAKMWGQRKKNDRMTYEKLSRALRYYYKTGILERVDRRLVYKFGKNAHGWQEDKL
# In short: as §1
# ETV3 = target: T12, ETV3 (Homo sapiens, UniProt P41162-2 1-143); details: protein: recombinant; tags: N-terminal GST; dsDNA, one strand shown
# T12 sequence: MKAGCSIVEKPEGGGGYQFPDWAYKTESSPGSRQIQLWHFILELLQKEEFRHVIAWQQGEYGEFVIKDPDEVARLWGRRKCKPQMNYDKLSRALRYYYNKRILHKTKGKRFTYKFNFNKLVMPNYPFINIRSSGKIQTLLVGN
# In short: as §1
# ETV6 = ETV6 (Homo sapiens, UniProt P41212 1-452); details: protein: recombinant; tags: N-terminal GST; dsDNA, one strand shown
# In short: as §1
# Chain of ETV5 (P41161 whole entry): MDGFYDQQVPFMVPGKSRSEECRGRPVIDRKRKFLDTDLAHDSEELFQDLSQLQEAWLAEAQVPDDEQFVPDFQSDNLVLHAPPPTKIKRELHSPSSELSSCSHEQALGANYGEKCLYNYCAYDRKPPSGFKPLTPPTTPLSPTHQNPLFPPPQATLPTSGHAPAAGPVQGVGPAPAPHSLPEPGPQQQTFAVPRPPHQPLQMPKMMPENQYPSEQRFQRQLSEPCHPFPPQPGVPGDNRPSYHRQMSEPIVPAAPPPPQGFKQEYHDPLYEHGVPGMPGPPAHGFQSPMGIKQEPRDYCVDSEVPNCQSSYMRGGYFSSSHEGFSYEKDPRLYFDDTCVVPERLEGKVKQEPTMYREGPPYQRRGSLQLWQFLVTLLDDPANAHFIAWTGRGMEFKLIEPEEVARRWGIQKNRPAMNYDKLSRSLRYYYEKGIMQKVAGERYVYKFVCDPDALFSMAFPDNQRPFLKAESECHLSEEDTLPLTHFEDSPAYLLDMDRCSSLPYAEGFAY
# Chain of ETV6 (P41212 whole entry): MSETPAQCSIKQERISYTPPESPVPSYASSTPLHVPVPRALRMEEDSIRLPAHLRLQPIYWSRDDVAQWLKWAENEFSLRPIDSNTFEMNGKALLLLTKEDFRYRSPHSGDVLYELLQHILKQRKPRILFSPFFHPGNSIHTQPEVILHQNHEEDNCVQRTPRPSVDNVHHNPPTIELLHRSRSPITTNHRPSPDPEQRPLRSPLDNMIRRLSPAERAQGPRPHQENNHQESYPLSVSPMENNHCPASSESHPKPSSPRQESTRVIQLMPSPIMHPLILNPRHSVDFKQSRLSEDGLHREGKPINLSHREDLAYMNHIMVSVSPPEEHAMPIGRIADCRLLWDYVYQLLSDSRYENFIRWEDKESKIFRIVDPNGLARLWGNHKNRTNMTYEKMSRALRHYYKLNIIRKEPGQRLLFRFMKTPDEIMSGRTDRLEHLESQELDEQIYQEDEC
# Chain of HSF1 (Q00613 whole entry): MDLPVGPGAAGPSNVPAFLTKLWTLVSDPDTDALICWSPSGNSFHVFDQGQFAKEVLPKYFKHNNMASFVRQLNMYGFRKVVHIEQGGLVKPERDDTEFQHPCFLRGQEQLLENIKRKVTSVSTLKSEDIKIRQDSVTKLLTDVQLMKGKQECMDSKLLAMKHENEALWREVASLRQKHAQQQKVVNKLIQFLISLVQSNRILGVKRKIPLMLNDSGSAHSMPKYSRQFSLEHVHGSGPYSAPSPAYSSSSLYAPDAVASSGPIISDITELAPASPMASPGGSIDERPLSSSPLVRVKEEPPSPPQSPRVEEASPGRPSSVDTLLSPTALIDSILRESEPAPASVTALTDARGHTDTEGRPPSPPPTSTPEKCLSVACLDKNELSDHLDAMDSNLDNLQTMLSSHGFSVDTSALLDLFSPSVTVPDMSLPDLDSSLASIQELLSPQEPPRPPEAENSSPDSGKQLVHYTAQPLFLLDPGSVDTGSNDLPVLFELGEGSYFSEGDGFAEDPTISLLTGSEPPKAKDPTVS
# Chain of CRX (O43186 whole entry): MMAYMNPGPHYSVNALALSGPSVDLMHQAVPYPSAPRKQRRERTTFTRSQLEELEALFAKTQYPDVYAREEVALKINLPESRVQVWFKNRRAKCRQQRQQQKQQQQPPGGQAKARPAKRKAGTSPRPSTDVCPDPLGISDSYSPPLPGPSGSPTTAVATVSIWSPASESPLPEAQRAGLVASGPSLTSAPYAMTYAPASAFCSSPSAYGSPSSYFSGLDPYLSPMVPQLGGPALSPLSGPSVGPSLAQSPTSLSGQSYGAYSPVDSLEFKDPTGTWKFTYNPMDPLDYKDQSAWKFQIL
# Chain of ETV1 (P50549 whole entry): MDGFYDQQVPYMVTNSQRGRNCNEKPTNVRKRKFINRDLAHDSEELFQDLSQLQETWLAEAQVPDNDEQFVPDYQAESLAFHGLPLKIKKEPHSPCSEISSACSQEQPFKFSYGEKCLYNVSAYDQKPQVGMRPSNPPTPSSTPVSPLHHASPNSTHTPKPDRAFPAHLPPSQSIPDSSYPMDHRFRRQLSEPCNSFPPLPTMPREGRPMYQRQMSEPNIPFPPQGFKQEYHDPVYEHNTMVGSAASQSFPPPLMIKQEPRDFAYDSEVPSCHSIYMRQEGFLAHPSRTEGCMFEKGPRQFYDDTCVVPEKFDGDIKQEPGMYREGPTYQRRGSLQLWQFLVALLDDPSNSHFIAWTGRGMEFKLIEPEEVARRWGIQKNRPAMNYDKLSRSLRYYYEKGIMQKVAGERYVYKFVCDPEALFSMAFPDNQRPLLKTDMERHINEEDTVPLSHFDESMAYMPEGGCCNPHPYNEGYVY
# Chain of ELF4 (Q99607 whole entry): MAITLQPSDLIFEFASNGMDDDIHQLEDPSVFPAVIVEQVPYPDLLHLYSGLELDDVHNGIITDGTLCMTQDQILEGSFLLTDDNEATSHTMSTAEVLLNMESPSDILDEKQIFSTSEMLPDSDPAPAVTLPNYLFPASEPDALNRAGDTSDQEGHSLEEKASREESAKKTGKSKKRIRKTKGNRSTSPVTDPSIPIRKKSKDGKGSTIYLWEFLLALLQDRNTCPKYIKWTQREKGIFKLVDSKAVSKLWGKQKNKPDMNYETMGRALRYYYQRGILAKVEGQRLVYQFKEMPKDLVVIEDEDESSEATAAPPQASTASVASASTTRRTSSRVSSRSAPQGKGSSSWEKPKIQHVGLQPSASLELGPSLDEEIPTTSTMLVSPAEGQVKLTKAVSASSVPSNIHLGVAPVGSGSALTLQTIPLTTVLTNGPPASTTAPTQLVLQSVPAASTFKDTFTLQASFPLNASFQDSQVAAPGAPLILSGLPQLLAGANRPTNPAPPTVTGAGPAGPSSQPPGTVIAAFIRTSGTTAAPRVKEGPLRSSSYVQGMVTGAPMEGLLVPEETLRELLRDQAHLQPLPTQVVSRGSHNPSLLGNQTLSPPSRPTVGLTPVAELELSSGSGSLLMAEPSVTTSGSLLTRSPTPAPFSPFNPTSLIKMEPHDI
sequence,measurement,setting,value
TTCAGC,binding signal,FEV,"1.25 fold enrichment (6-mer frequency, TF over GST control)"
same,binding signal,ETV5,"1.22 fold enrichment (6-mer frequency, TF over GST control)"
same,binding signal,HSF1,"1.04 fold enrichment (6-mer frequency, TF over GST control)"
same,binding signal,SPIC,"1.16 fold enrichment (6-mer frequency, TF over GST control)"
same,binding signal,ELF4,"1.28 fold enrichment (6-mer frequency, TF over GST control)"
same,binding signal,ELK4,"1.23 fold enrichment (6-mer frequency, TF over GST control)"
same,binding signal,ETV2,"1.14 fold enrichment (6-mer frequency, TF over GST control)"
same,binding signal,ELF3,"1.27 fold enrichment (6-mer frequency, TF over GST control)"
same,binding signal,CRX,"1.19 fold enrichment (6-mer frequency, TF over GST control)"
same,binding signal,ETV1,"1.3 fold enrichment (6-mer frequency, TF over GST control)"
same,binding signal,ERF,"1.14 fold enrichment (6-mer frequency, TF over GST control)"
same,binding signal,ETV3L,"1.21 fold enrichment (6-mer frequency, TF over GST control)"
same,binding signal,ETS2,"1.27 fold enrichment (6-mer frequency, TF over GST control)"
same,binding signal,SPDEF,"1.12 fold enrichment (6-mer frequency, TF over GST control)"
same,binding signal,ETV7,"1.27 fold enrichment (6-mer frequency, TF over GST control)"
same,binding signal,ELF5,"1.16 fold enrichment (6-mer frequency, TF over GST control)"
same,binding signal,ETV3,"1.32 fold enrichment (6-mer frequency, TF over GST control)"
same,binding signal,ETV6,"1.2 fold enrichment (6-mer frequency, TF over GST control)"
